The results in this text go back to PubChem BioAssay (EPA / NIEHS).

Molecules are shown by their SMILES. Several values for one entry are separate records, joined by “and”; a condition that tells them apart may be missing. Identical values can stand only once. Some compounds were tested as several samples or in several runs, with calls that do not always agree. Activity calls are given as the source filed them. How the source made its calls: active means hit-call score of the fitted dose curve at least 0.9, where 1 is the maximum; inactive means score below 0.9.

Read-out in experiment [1]: Monocyte Chemoattractant Protein-1 (MCP1), CCL2 (gene 6347)
In words: BSK_LPS_MCP1: BioMAP Diversity Plus: LPS Assay for Monocyte Chemoattractant Protein-1 (MCP1) Biomarker Activity (AID 2283081).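 On AC50: secreted MCP-1 protein quantified by ELISA in culture supernatant.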 The conditions noted are these: primary human HUVEC with PBMC; actives raise or lower the signal. Put shortly:
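HUVEC plus PBMC co-culture (human primary cells, LPS system) exposed to test chemical for 24 h; MCP-1 measured by ELISA. Bidirectional curve fitting against DMSO baseline; parallel SRB total-protein staining flags overt cytotoxicity.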

Experiment [2] is described as follows: BSK_LPS_PGE2: BioMAP Diversity Plus: LPS Assay for Prostaglandin E2 (PGE2) Biomarker Activity (AID 2283082). Particulars: primary human HUVEC with PBMC; actives raise or lower the signal. Put shortly:
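Endpoint derived from bidirectional curve fitting versus DMSO of ELISA-measured PGE2 in LPS-stimulated human primary vascular co-culture (HUVEC with PBMC) harvested at 24 h.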

Read-out in experiment [3]: Macrophage colony-stimulating factor (MCSF), CSF1 (gene 1435)
Nature of the experiment: BSK_LPS_MCSF: BioMAP Diversity Plus: LPS Assay for Macrophage colony-stimulating factor (MCSF) Biomarker Activity (AID 2283083). Particulars: primary human HUVEC with PBMC; actives raise or lower the signal. Put shortly:
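Human umbilical vein endothelial cells co-cultured with peripheral blood mononuclear cells were exposed to compound for 24 h. M-CSF levels were measured by ELISA, and bidirectional curve fitting used DMSO as the negative control and baseline.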

Read-out in experiment [4]: Tissue Factor, F3 (gene 2152)
In words: BSK_LPS_TissueFactor: BioMAP Diversity Plus: LPS Assay for Tissue Factor Biomarker Activity (AID 2283084). Particulars: primary human HUVEC with PBMC; actives raise or lower the signal. Put shortly:
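Human umbilical vein endothelial cells co-cultured with peripheral blood mononuclear cells were dosed and stimulated with LPS. Cell-surface CD142 was quantified by ELISA at 24 h. Activity was fitted bidirectionally against DMSO baseline.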

Read-out in experiment [5]: Tumor necrosis factor (Homo sapiens) (UniProt P01375)
In words: BSK_LPS_TNFa: BioMAP Diversity Plus: LPS Assay for Tumour Necrosis Factor alpha (TNFa) Biomarker Activity (AID 2283085). The conditions noted are these: primary human HUVEC with PBMC; actives raise or lower the signal. Put shortly:
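Primary human vascular co-culture of HUVEC and PBMC; TNFa ELISA 24 h after treatment, analysed as increase or decrease relative to DMSO control.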

Read-out in experiment [6]: Vascular cell adhesion molecule 1 (VCAM1), VCAM1 (gene 7412)
In words: BSK_LPS_VCAM1: BioMAP Diversity Plus: LPS Assay for Vascular cell adhesion molecule 1 (VCAM1) Biomarker Activity (AID 2283086). The conditions noted are these: primary human HUVEC with PBMC; actives raise or lower the signal. Put shortly:
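Primary human vascular co-culture (umbilical vein endothelium plus PBMC) stimulated with LPS received chemical; 24 h later VCAM-1 was read by ELISA. Overt cytotoxicity was assessed by sulforhodamine B staining of parallel cultures at the same time point.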

Read-out in the next experiment: CD38, CD38 (gene 952)
Nature of the experiment: BSK_SAg_CD38: BioMAP Diversity Plus: SAg Assay for CD38 Biomarker Activity (AID 2283087). The conditions noted are these: primary human HUVEC with PBMC; actives raise or lower the signal. Put shortly:
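Fluorescence ELISA of cell-surface CD38 served as the read-out, with either increase or decrease fitted against DMSO controls. Cells were a human umbilical vein endothelium plus PBMC co-culture under SEB/TSST-1 stimulation, measured 24 h after dosing.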

Read-out in another experiment: CD40, CD40 (gene 958)
Nature of the experiment: BSK_SAg_CD40: BioMAP Diversity Plus: SAg Assay for CD40 Biomarker Activity (AID 2283088). Particulars: primary human HUVEC with PBMC; actives raise or lower the signal. Put shortly:
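Human umbilical vein endothelial cells co-cultured with PBMC; CD40 levels measured by ELISA with fluorescence read-out 24 h after chemical dosing. Gain or loss of signal fitted bidirectionally against DMSO baseline.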

Read-out in another experiment: CD69, CD69 (gene 969)
Nature of the experiment: BSK_SAg_CD69: BioMAP Diversity Plus: SAg Assay for CD69 Biomarker Activity (AID 2283089).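 On AC50: cell surface CD69 protein quantified by ELISA with fluorescence detection.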 The conditions noted are these: primary human HUVEC with PBMC; actives raise or lower the signal. Put shortly:
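Values derive from bidirectional fitting relative to DMSO vehicle. Cells: umbilical vein endothelium plus peripheral blood mononuclear cells, treated 24 h before fluorescent ELISA for CD69.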

Read-out in experiment [7]: Monocyte Chemoattractant Protein-1 (MCP1), CCL2 (gene 6347)
Nature of the experiment: BSK_SAg_MCP1: BioMAP Diversity Plus: SAg Assay for Monocyte Chemoattractant Protein-1 (MCP1) Biomarker Activity (AID 2283090). Particulars: primary human HUVEC with PBMC; actives raise or lower the signal. Put shortly: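 MCP-1 levels in the endothelial–PBMC SAg co-culture were quantified by ELISA at 24 h post-dosing; both increases and decreases versus DMSO scored. Cytotoxicity monitored by SRB total protein in parallel cultures.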

Read-out in experiment [8]: E-selectin (Homo sapiens) (UniProt P16581)
In words: BSK_SAg_Eselectin: BioMAP Diversity Plus: SAg Assay for Eselectin Biomarker Activity (AID 2283091). The conditions noted are these: primary human HUVEC with PBMC; actives raise or lower the signal. Put shortly:
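HUVEC co-cultured with PBMC, compound dosed then read at 24 h; E-selectin measured by ELISA. Activity fitted bidirectionally against DMSO as negative control and baseline.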

Read-out in experiment [9]: Monokine induced gamma interferon (MIG), CXCL9 (gene 4283)
In words: BSK_SAg_MIG: BioMAP Diversity Plus: SAg Assay for Monokine induced gamma interferon (MIG) Biomarker Activity (AID 2283092). The conditions noted are these: primary human HUVEC with PBMC; actives raise or lower the signal. Put shortly: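 Values reflect bidirectional fitting of ELISA-measured MIG against DMSO vehicle, taken 24 h after dosing of a co-culture of human umbilical vein endothelial cells and peripheral blood mononuclear cells.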

A short description of experiment [10]: BSK_SAg_PBMCCytotoxicity: PBMC Cytotoxicity Assessment in the BioMAP Diversity Plus: SAg Assay (AID 2283093).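 Further: PBMC viability measured as Alamar Blue reduction fluorescence at 546/580 nm; fitted both ways against DMSO so a hit may be loss or gain of signal.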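 On AC50: PBMC superantigen activated with SEB plus TSST-1 one hour after compound addition.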 The conditions noted are these: primary human HUVEC with PBMC. Put shortly:
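Human umbilical vein endothelial cells co-cultured with PBMC; PBMC (75,000/well) pre-treated with compound 1 h, then activated with SEB and TSST-1 (20 ng/mL final each) for 90 h. Alamar Blue added 6 h, fluorescence 546/580 nm; bidirectional fit versus DMSO.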

Read-out in experiment [11]: Interleukin-8 (IL8), CXCL8 (gene 3576)
Nature of the experiment: BSK_SAg_IL8: BioMAP Diversity Plus: SAg Assay for Interleukin-8 (IL8) Biomarker Activity (AID 2283094). Particulars: primary human HUVEC with PBMC; actives raise or lower the signal. Put shortly:
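In this co-culture of human umbilical vein endothelium with peripheral blood mononuclear cells, IL-8 is assayed by ELISA at 24 h. DMSO serves as baseline for bidirectional curve fitting.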

Experiment [12] can be described thus: BSK_SAg_Proliferation: Cell Proliferation Assessment in the BioMAP Diversity Plus: SAg Assay (AID 2283095).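 Further: relative cell number as total protein by SRB absorbance in sub-confluent culture.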 The conditions noted are these: primary human HUVEC with PBMC. Put shortly: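 Readout is SRB-stained protein (560 nm) in a primary human HUVEC and PBMC co-culture; sub-confluent cultures are read at 96 h. Activity is fitted bidirectionally using DMSO as baseline.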

Experiment [13] in a line: BSK_SAg_SRB: Viability Assessment in the BioMAP Diversity Plus: SAg Assay (AID 2283096).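 Further: cells read one day after compound addition; hits may be either gain or loss of signal compared with DMSO.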 The conditions noted are these: primary human HUVEC with PBMC. Put shortly:
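Endothelial/PBMC primary human co-culture; compound 24 h; fix 10% TCA, stain 0.1% SRB, A560; protein content as cytotoxicity proxy; bidirectional curve fit, DMSO = baseline.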

Tumor necrosis factor (Homo sapiens), sequence (P01375 whole entry, looked up): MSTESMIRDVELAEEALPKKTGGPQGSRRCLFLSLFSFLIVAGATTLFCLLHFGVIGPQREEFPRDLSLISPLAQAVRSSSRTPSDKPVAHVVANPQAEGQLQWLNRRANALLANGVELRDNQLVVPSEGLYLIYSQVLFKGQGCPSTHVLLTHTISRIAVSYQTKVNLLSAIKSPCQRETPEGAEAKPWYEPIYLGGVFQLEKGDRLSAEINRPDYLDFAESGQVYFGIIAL
E-selectin (Homo sapiens), sequence (P16581 whole entry, looked up): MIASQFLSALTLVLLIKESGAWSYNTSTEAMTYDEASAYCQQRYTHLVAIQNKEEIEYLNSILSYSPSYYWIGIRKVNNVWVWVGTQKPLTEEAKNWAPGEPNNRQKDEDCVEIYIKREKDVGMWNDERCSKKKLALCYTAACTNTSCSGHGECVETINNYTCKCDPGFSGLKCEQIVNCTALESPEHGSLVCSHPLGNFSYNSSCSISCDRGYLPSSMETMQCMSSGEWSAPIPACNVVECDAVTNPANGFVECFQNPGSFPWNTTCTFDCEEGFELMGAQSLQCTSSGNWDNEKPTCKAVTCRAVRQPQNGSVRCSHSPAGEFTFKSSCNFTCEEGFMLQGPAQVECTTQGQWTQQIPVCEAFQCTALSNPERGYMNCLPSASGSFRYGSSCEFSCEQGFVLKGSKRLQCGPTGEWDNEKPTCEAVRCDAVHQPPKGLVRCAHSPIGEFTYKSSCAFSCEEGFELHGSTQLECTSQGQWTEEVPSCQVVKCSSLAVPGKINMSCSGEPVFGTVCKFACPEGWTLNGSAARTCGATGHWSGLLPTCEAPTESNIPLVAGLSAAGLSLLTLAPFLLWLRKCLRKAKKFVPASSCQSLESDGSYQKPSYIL

A word on the AC50: it is the concentration giving half of the maximal activity seen. Consider `N=C(N)C(F)(F)C(F)(F)C(F)(F)C(F)(F)C(F)(F)C(F)(F)C(F)(F)F`, for which the AC50 in [1] is 45.8 µM (active); in experiment [3], 47 µM (active); in experiment [5] it was 33.1 µM (active); in [6], 40.3 µM (active); with CD38, CD38 (gene 952), 53.6 µM (active); in the experiment with CD40, CD40 (gene 958), 54.7 µM (active). Moreover, the AC50 with CD69, CD69 (gene 969) was 51 µM (active); in experiment [7], 55 µM (active); in experiment [8] it was 48.3 µM (active); in [9] it was 55.4 µM (active); in experiment [10] it was 45.9 µM (active) and 55.1 µM (active); in [11] it was 55.1 µM (active). For the same molecule, the AC50 was 45 µM (active) and 47.4 µM (active) in [12]; 53 µM (active) in experiment [13]. Besides, the outcome in experiment [1], in [2], in [3], in experiment [4], in experiment [5] and in [6] was inactive. Besides, the outcome with CD38, CD38 (gene 952) is “inactive”; in the experiment with CD40, CD40 (gene 958) it was “inactive”; with CD69, CD69 (gene 969), “inactive”; in experiment [7], “inactive”; in experiment [8] it was “inactive”; in [9] it was “inactive”. For the same molecule, the result in experiment [11] and in experiment [13] was inactive.
Regarding `O=C(O)C(F)(F)C(F)(F)C(F)F`, the outcome in experiment [1], in [2], in experiment [3], in experiment [4], in [5] and in experiment [6] was inactive. The outcome was “inactive” with CD38, CD38 (gene 952); “inactive” with CD40, CD40 (gene 958); “inactive” with CD69, CD69 (gene 969); “inactive” in experiment [7]; “inactive” in experiment [8]; “inactive” in experiment [9]. In addition, the result in [10], in experiment [11], in experiment [12] and in experiment [13] was inactive.
For `FC1CC(F)(F)C(F)(F)C1(F)F` (configuration not stated), the result in [1], in experiment [2], in experiment [3], in [4], in experiment [5] and in [6] was inactive. The outcome was “inactive” with CD38, CD38 (gene 952); “inactive” with CD40, CD40 (gene 958); “inactive” with CD69, CD69 (gene 969); “inactive” in [7]; “inactive” in [8]; “inactive” in experiment [9]. In addition, the outcome in [10], in experiment [11], in [12] and in experiment [13] was inactive.
Consider `C=CC(F)(F)C(F)(F)C(F)(F)C(F)(F)C(F)(F)C(F)(F)C(F)(F)C(F)(F)C=C`, for which the outcome in [1], in experiment [2], in [3], in [4], in experiment [5] and in experiment [6] was inactive. Further, the outcome with CD38, CD38 (gene 952) was “inactive”; with CD40, CD40 (gene 958), “inactive”; with CD69, CD69 (gene 969) it was “inactive”; in experiment [7], “inactive”; in [8], “inactive”; in [9], “inactive”. Further, the result in experiment [10], in experiment [11], in [12] and in experiment [13] was inactive.
As for `C=C(C)C(=O)OCC(F)(F)C(F)(F)C(F)(F)F`, the outcome in [1], in experiment [2], in [3], in experiment [4], in [5] and in experiment [6] was inactive. The outcome was “inactive” with CD38, CD38 (gene 952); “inactive” in the experiment with CD40, CD40 (gene 958); “inactive” with CD69, CD69 (gene 969); “inactive” in experiment [7]; “inactive” in [8]; “inactive” in experiment [9]. For the same molecule, the result in [10], in [11], in experiment [12] and in [13] was inactive.
